SMN2 splice enh: qHTS Assay for Enhancers of SMN2 Splice Variant Expression; HEK293 SMN2-luciferase splicing reporter, luminescence, 30-36 h; Potency, µM (top dose mostly 46.1 µM), hits mostly activators; 2.8% of 210,000 active; further: nearly all actives have a fitted effect of over 55% in size
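HEK293 cells carry an SMN2 […]–luciferase reporter in which exon 7 inclusion puts luciferase in frame. Cells were plated 10-12 h before compound addition, then incubated 30-36 h at 37C. ONE-Glo luminescence was read; sodium butyrate at 4.5 mM final served as control.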
FLuc modulator: qHTS profiling assay for firefly luciferase inhibitor/activator using purifed enzyme and Km concentrations of substrates (counterscreen for miR-21 project) | Potency, µM (series often up to 57.5 µM), hits mostly inhibitors | purified FLuc, Km substrates, luminescence inhibition | AID 588342, 2011 | 6.9% of 360,000 active; further: nearly all actives have a fitted effect of over 55% in size
Target sequence (P08659 whole entry, looked up): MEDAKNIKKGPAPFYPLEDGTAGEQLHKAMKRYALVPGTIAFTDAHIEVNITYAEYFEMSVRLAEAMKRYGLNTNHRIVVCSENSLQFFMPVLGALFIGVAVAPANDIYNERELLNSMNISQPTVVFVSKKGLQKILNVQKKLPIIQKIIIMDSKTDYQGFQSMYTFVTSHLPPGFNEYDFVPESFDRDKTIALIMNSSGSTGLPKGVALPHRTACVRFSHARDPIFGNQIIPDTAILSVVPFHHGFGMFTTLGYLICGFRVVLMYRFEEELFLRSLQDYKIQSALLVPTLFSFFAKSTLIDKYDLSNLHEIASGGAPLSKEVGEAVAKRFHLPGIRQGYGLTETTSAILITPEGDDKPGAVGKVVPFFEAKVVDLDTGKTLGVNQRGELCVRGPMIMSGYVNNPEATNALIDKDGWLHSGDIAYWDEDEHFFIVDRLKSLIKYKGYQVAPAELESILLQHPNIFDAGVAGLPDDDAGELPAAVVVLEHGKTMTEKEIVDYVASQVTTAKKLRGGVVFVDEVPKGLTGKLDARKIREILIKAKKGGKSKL
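Purified P. pyralis luciferase, 10 nM final, with Km-level 10 uM D-luciferin and 10 uM ATP in 50 mM Tris acetate pH 7.5, 10 mM Mg acetate, 0.01% Tween-20, 0.05% BSA; 6-point qHTS titration about 60 µM downward; luminescence read.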
Luc counter: Counterscreen for Luciferase (Kinase-Glo TM) Inhibition | Luciferin 4-monooxygenase (Photuris pensylvanica), Q27757 | Kinase-Glo luciferase, ATP luminescence, 8 min | Potency, µM (top dose mostly 38.3 µM), hits mostly inhibitors | 0.28% of 200,000 active; further: nearly all actives have a fitted effect of over 60% in size
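Light output from Kinase-Glo luciferase with luciferin and 10 uM ATP in 50 mM imidazole pH 7.2, KCl, MgCl2, Tween 20, BSA; compound pin-delivered, 8-min ambient incubation, then luminescence read.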
NPC1 prom act: qHTS Assay for NPC1 Promoter Activators | Huh7 NPC1 promoter luciferase reporter, 24 h | Potency, µM (highest dose often 9.22 µM), usual class: activators | 2.4% of 320,000 active | AID 485313, 2010; further: nearly all actives have a fitted effect of over 60% in size
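Compounds in DMSO were transferred onto Huh7 NPC1-luciferase reporter cells pre-incubated 2 h; after 24 h at 37 °C, Amplite reagent was dispensed and luminescence recorded 10 min later.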
Rab9 promoter act: qHTS Assay for Rab9 Promoter Activators. 2.8% of 320,000 active. Potency, µM (top dose mostly 9.22 µM), usual class: activators. Huh7 Rab9 promoter-luciferase reporter, luminescence, 24 h; further: nearly all actives have a fitted effect of over 60% in size
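Cell-based reporter: Huh7 stable for Rab9 promoter-driven luciferase, plated in reduced-serum medium with 10% FBS at 1500 cells/well, compound-treated 24 h at 37 °C, luminescence read after 10 min reagent.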
ELG1 genotox: qHTS screen for small molecules that induce genotoxicity in human embryonic kidney (HEK293T) cells expressing luciferase-tagged ELG1. Potency, µM (highest dose often 46 µM), most hits filed as activators. HEK293T ELG1-luciferase reporter, luminescence, 16 h. 1.3% of 330,000 active. AID 504466, 2011; further: nearly all actives have a fitted effect of over 60% in size
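Cells (2,000/well) expressing the ELG1-luciferase fusion are dosed by pin tool and kept 16 hr at 37 °C, 5% CO2. Signal comes from ONE-Glo luciferase reagent after 30 min at room temperature.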
Of the large screens only hits and unclear results are named; the others gave an inactive call. In the library only some 7.4% were active in any assay of this set; here they are far more common. The call rests on the fitted dose curve; in most records, active means well fitted curve in the direction sought with a large enough effect; inconclusive means small, poorly fitted or top-dose-only effect, or another doubt; inactive means no such curve, though single readings can be large; an effect the other way counts as inactive or inconclusive.

Cc1ccc(NC(=S)N2CCC(O)CC2)c(C)c1	none
O=C(CSc1cccs1)Nc1cccc2ccccc12	SMN2 splice enh 12.6µM, FLuc modulator 13.5µM, NPC1 prom act inconclusive, Rab9 promoter act inconclusive, ELG1 genotox inconclusive
O=[N+]([O-])c1ccc(C(c2sc3nc(-c4ccco4)nn3c2O)N2CCN(c3cccc(Cl)c3)CC2)cc1 (stereo not given)	FLuc modulator 19µM (no result: SMN2 splice enh, Luc counter, NPC1 prom act, Rab9 promoter act, ELG1 genotox)
Cc1ccc(N2C(=O)CC(SCC(=O)Nc3ccc(S(N)(=O)=O)cc3)C2=O)cc1 (stereo not given)	FLuc modulator 26.9µM, NPC1 prom act inconclusive, Rab9 promoter act inconclusive, ELG1 genotox inconclusive (no result: SMN2 splice enh, Luc counter)
COC(=O)c1c(C)[nH]c(C(=O)/C=C/c2ccc(C)cc2)c1C	FLuc modulator 2.13µM, ELG1 genotox inconclusive (no result: SMN2 splice enh, Luc counter)
Cc1cccc(NC(=O)c2ccc(C(=O)c3ccccc3)cc2)n1	FLuc modulator 9.5µM, NPC1 prom act inconclusive, Rab9 promoter act inconclusive, ELG1 genotox 21µM (no result: SMN2 splice enh, Luc counter)
Cc1ccc(CNC(=O)c2cccc(Nc3nc4ccccc4n4nnnc34)c2)cc1	none (no result: Luc counter, NPC1 prom act, Rab9 promoter act, ELG1 genotox)
O=C(NCCO)c1ccc(Cl)c(Cl)c1	none
Cc1cccc(-n2c(CCN3C(=O)c4ccccc4C3=O)nc3ccccc3c2=O)n1	none
CC(=O)Nc1cccc(NC(=O)c2ccco2)c1	none
CC(C)(C)C1CCC(OC(=O)c2cncc(Br)c2)CC1 (stereo not given)	FLuc modulator 7.6µM, NPC1 prom act inconclusive, Rab9 promoter act 1.8µM, ELG1 genotox inconclusive
CCC(=O)N1c2ccccc2C(N(C(C)=O)c2ccccc2)CC1C (stereo not given)	SMN2 splice enh 5.62µM, ELG1 genotox inconclusive
CCOc1ccc(C(=O)N2CCCC(c3nc(-c4cccs4)no3)C2)cc1 (stereo not given)	FLuc modulator 21.3µM (no result: SMN2 splice enh, Luc counter)
CC(C)=CCN1CCN(Cc2cnc(N3CCOCC3)s2)CC1CCO (stereo not given)	FLuc modulator 2.1µM, NPC1 prom act 3.2µM, Rab9 promoter act 2.8µM, ELG1 genotox inconclusive (no result: SMN2 splice enh)
CCC1CN(C(=O)N2CCC(C(=O)NCCc3ccc(C)cc3)CC2)c2ccccc2O1 (stereo not given)	none (no result: SMN2 splice enh, Luc counter, NPC1 prom act, Rab9 promoter act, ELG1 genotox)
CCOC(=O)c1ccc(NC(=O)CN(Cc2ccc(C)cc2)S(=O)(=O)c2ccc(C)cc2)cc1	none (no result: Luc counter, NPC1 prom act, Rab9 promoter act, ELG1 genotox)
COc1ccc(C)cc1NC(=O)C(CCSC)NS(=O)(=O)c1ccc2c(c1)oc(=O)n2C (stereo not given)	none (no result: SMN2 splice enh, Luc counter, NPC1 prom act, Rab9 promoter act, ELG1 genotox)
O=C(COC(=O)c1cccnc1Cl)c1ccc(OC(F)F)cc1	FLuc modulator 5.36µM
Cc1ccc(-c2ccc(/C=N\NC(=O)c3cc4c(ccc5ccccc54)o3)o2)cc1[N+](=O)[O-]	none
O=c1[nH]c(=O)n(C2CCCO2)cc1Br (stereo not given)	SMN2 splice enh 35.5µM
CCc1ccc(NC(=O)N(Cc2ccc(C)cc2)Cc2cccn2-c2nnc(N3CCCC3=O)s2)cc1	none (no result: Luc counter, NPC1 prom act, Rab9 promoter act, ELG1 genotox)
Cc1csc(NC(=O)NCC2CCCC(CNC(=O)Nc3nc(C)cs3)C2)n1 (stereo not given)	FLuc modulator inconclusive, NPC1 prom act 3.5µM (no result: SMN2 splice enh, Luc counter)
CC(C)Oc1ccc(CNC(=O)C2CCN(C(=O)N3CCOc4ccc(Cl)cc43)CC2)cc1	none (no result: SMN2 splice enh, Luc counter, NPC1 prom act, Rab9 promoter act, ELG1 genotox)
COc1cccc(C(=O)Nc2cccc(-c3ccccc3)c2)c1	FLuc modulator 21µM (no result: SMN2 splice enh, Luc counter)
O=C(Nc1ccon1)c1ccc(Cl)s1	none
CCC1CCCCN1CCCNC(=O)c1ccc2nc(N3CCC(C)CC3)sc2c1 (stereo not given)	FLuc modulator inconclusive, ELG1 genotox 0.164µM (no result: SMN2 splice enh, Luc counter)
Cn1c(/C(C#N)=C/c2cccc(O)c2)nc2ccccc21	SMN2 splice enh inconclusive, FLuc modulator 13µM, Rab9 promoter act inconclusive, ELG1 genotox inconclusive
CCN(CC)S(=O)(=O)c1cccc(NC(=O)c2ccc(Br)cc2)c1	FLuc modulator inconclusive
COc1ccc(Br)cc1C(=O)NC(=S)Nc1ccc(CN2CCOCC2)cc1	none (no result: SMN2 splice enh, Luc counter)
Cc1cccc(C(=O)Nc2cccc(C(=O)Nc3cc(C)ccn3)c2)c1	FLuc modulator 27µM (no result: SMN2 splice enh, Luc counter)
CCc1ccc(NC(=O)C2CCN(c3cc(C)nc4c(-c5ccc(Cl)cc5)c(C)nn34)CC2)cc1	none (no result: Luc counter, NPC1 prom act, Rab9 promoter act, ELG1 genotox)
COc1ccc(/C=N/Nc2snc(SC)c2C#N)cc1OC	SMN2 splice enh inconclusive, FLuc modulator 2.1µM, NPC1 prom act 2.8µM, Rab9 promoter act 2.8µM
Cc1ccc(Nc2nc3nonc3nc2Nc2cccc(C(F)(F)F)c2)cc1Cl	none (no result: Luc counter, NPC1 prom act, Rab9 promoter act, ELG1 genotox)
